According to PubChem BioAssay AID720676 (National Center for Advancing Translational Sciences (NCATS), 2013):
Records with an inconclusive call do not appear. The source made the active and inactive calls. Calls come from the whole dose curve; as a rule, active = well fitted curve in the direction sought with a large enough effect; inconclusive = small, poorly fitted or top-dose-only effect, or another doubt; inactive = no such curve, though single readings can be large or run the other way.

assay: qHTS of small molecules that selectively kill Giardia lamblia: GS isolate Assay for SAR; settings: Giardia lamblia GS isolate viability; series mostly up to 38.3 µM
From the text: Giardia lamblia is a human pathogen afflicting impoverished nations, and the most common cause of outbreaks of diarrhea in the United States. Giardia has been classified by the CDC as a category B bioterrorism organism. The favored anti giardiasis drugs in the US are metronidazole or tinidazole, compounds that have undesirable side effects. Moreover, increasing resistance to these drug regimens and recurrence remains a concern. It is thus clear that alternative drug treatments are needed.
In collaboration with the University of Maryland (College Park), a bioluminescence Giardia viability assay based on the trophozoites' ATP content was developed. This assay is suitable for high throughput screening, and miniaturized the assay for compound screening in 1536-well plates. The Molecular Libraries Small Molecule Repository (MLSMR) was screened against this assay to find compounds that selectively kill Giardia trophozoites (AID 540267). Selected compounds were re-acquired to confirm their trophozoite toxicity activity (AID 588397) and lead chemotypes were identified for medicinal chemistry optimization. The data herein is the result of the first round of SAR for this project. Decrease in luminescence signal indicative of tropozoite growth inhibition (inhibitors) is the desired outcome for this assay.
NIH Chemical Genomics Center [NCGC]
NIH Molecular Libraries Probe Centers Network [MLPCN]
Assay Submitter (PI): Osnat Herzberg, University of Maryland, College Park, MD.
Giardia assay media was dispensed to an assay plate at 2 ul / well volume. Twenty-three nanoliter / well compounds were pinned into the plates using the Kalypsys robotic system. Giardia trophozoites were dispensed into the well at a concentration of 100 cells / well and incubated anaerobically at 37C for 48 hours. After compound incubation, 4 ul/ well ATPLite 1-Step luminescence assay detection reagent was and the plates were incubated at room temperature. After 30 min of incubation with the detection reagent, luminescence signal was obtained using the PerkinElmer ViewLux plate reader. Data was then processed and normalized to both positive and negative controls. Biosafety level 2 laboratory practices were observed throughout the duration of this screen.

For `Cc1cc(C)nc(NC(=S)N2CCN(c3ncccc3C#N)CC2)c1`, which outcome is on record?
Its outcome is “inactive”.

For `Cc1ccnc(NC(=S)N2CCN(c3cccc(C(F)(F)F)c3)CC2)c1`, which outcome is on record?
The outcome was “inactive”.

Which outcome does the source give for `Cc1ccnc(NC(=S)N[C@@H]2CCN(c3cccc(C(F)(F)F)c3)C2)c1` here?
The outcome was “inactive”.

With `Cc1ccnc(NC(=S)N2CC3CN(c4cccc(C(F)(F)F)c4)CC3C2)c1` (stereo unspecified) as the molecule, how does the outcome read?
Its outcome is “inactive”.

With `Cc1cc(C)nc(NC(=S)N2CCN(c3ccc(Cl)cc3Cl)CC2)c1` as the molecule, how does the outcome read?
The outcome was “inactive”.

With `COc1ccnc(NC(=S)N2CCN(c3ncc(C(F)(F)F)cc3Cl)CC2)c1` as the molecule, how does the outcome read?
Its outcome is “inactive”.

For `Cc1ccnc(NC(=S)N2CCCN(c3cccc(C(F)(F)F)c3)CC2)c1`, which outcome is on record?
The outcome was “inactive”.

For `Cc1cc(C)nc(NC(=S)N2CCN(c3ccc(Cl)c(Cl)c3)CC2)c1`, which outcome is on record?
The outcome was “inactive”.

Which outcome does the source give for `COc1ccnc(NC(=S)N2CCN(c3cccc(Cl)c3Cl)CC2)c1` here?
The outcome was “inactive”.

With `Cc1ccnc(NC(=S)N2CCCc3ccc(C(F)(F)F)cc32)c1` as the molecule, how does the outcome read?
Its outcome is “inactive”.

For `CSC(Cc1ccc(Cl)cc1)C(=O)Nc1ccc(Cl)cc1C(=O)O` (stereo unspecified), which outcome is on record?
The outcome was “inactive”.

With `Cc1ccnc(NC(=S)N2CC3CN(c4ncc(C(F)(F)F)cc4Cl)CC3C2)c1` (stereo unspecified) as the molecule, how does the outcome read?
The outcome was “inactive”.

For `S=C(Nc1cc(Cl)ccn1)N1CCN(c2cccc(Cl)c2Cl)CC1`, which outcome is on record?
The outcome was “inactive”.

Which outcome does the source give for `COc1cccc(NC(=S)N2CCN(c3cc(Cl)cc(Cl)c3)CC2)n1` here?
The outcome was “inactive”.

For `Cc1cc(C)nc(NC(=S)N2CCN(c3ccc(Cl)cc3C(F)(F)F)CC2)c1`, which outcome is on record?
Its outcome is “inactive”.

Which outcome does the source give for `COc1ccnc(NC(=S)N2CCN(c3ccc(Cl)cc3Cl)CC2)c1` here?
The outcome was “inactive”.

Which outcome does the source give for `Cc1cc(C)nc(NC(=S)N2CC3CN(c4ccc(Cl)cc4C(F)(F)F)CC3C2)c1` (stereo unspecified) here?
Its outcome is “inactive”.

Which outcome does the source give for `FC(F)(F)c1cccc(N2CCN(C(=S)Nc3cc(C(F)(F)F)ccn3)CC2)c1` here?
Its outcome is “inactive”.

Which outcome does the source give for `Cc1ccnc(NC(=S)Nc2cccc(C(F)(F)F)c2)c1` here?
The outcome was “inactive”.

With `Cc1nc(CN(C)c2ncnc3ccc(-c4ccc5[nH]ncc5c4)cc23)cs1` as the molecule, how does the outcome read?
The outcome was “inactive”.

Which outcome does the source give for `COc1cccc(NC(=S)N2CCN(c3ccc(Cl)c(Cl)c3)CC2)n1` here?
Its outcome is “inactive”.

With `CC(Cc1ccccc1)C(=O)Nc1ccc(Cl)cc1C(=O)O` (stereo unspecified) as the molecule, how does the outcome read?
The outcome was “inactive”.

With `Cc1ccnc(N=C(N)N2CCN(c3cccc(C(F)(F)F)c3)CC2)c1` as the molecule, how does the outcome read?
Its outcome is “inactive”.

With `Cc1cc(C)nc(NC(=S)N2CCN(c3ccc([N+](=O)[O-])cc3Cl)CC2)c1` as the molecule, how does the outcome read?
The outcome was “inactive”.

With `FC(F)(F)c1cccc(N2CCN(C(=S)Nc3nccc4ccccc34)CC2)c1` as the molecule, how does the outcome read?
Its outcome is “inactive”.

With `FC(F)(F)c1cc(N2CCN(C(=S)Nc3cc(Cl)ccn3)CC2)cc(C(F)(F)F)c1` as the molecule, how does the outcome read?
Its outcome is “inactive”.
